PubChem BioAssay

Assay: inhibitors of Cryptococcus chitosan production, flow cytometry, Cibacron Brilliant Red staining (AID 1347148);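 further: compound exposure lasted three days at 37 degrees C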
Conditions: Cryptococcus neoformans chitosan, hits give low values; at 10 µM unless noted; call rule not given here

Fold fluorescence, inactive:
CCCCCCCCCCCCCCC[C@H](O)[C@@H](CO)NC(=O)CCCCCCC 6.03
CCCCCCCCCCCCCCCCOC[C@@H](COP(=O)([O-])OCC[N+](C)(C)C)OC 4.86
CCOC(=O)C1=C(C)NC(=S)N[C@H]1c1cccc(O)c1 3.63 [at 171 µM]
CCCCC[C@@H](O)/C=C/[C@H]1[C@H](CCCCCCC(=O)O)C(=O)C[C@@H]1O 4.03
CCCCCCCCCCCCCCC[C@H](O)[C@@H](CO)NC(C)=O 4.64
COc1ccc(CCCO[C@@H](Cn2ccnc2)c2ccc(OC)cc2)cc1 7.02 [at 136.4 µM]
CC(=O)[C@@H]1[C@@H](C#N)C[C@@H]2[C@H]3CC=C4C[C@H](O)CC[C@@]4(C)[C@@H]3CC[C@]21C 3.64 [at 146.4 µM]
OC[C@@H]1NC[C@@H](O)[C@H](O)[C@H]1O 7.48 [at 306.4 µM]
CCCCOc1cc(C[C@H]2CNC(=O)N2)ccc1OC 8.15 [at 179.6 µM]
CC[C@H]1/C=C(\C)C[C@@H](C)C[C@@H](OC)[C@@H]2O[C@](O)(C(=O)C(=O)N3CCCC[C@@H]3C(=O)O[C@@H](/C(C)=C/[C@H]3CC[C@H](O)[C@@H](OC)C3)[C@@H](C)[C@H](O)CC1=O)[C@@H](C)C[C@H]2OC 13.8 [at 63.1 µM]
COC(=O)C1=C(C)NC(C)=C(C(=O)OCCSc2ccccc2)[C@H]1C 8.74 [at 138.3 µM]
CCCCC[C@@H](O)/C=C/[C@H]1[C@H](CC(=O)CCCCC(=O)O)[C@H](O)C[C@@H]1O 4.59
C1CCC[C@H]2CCCN3CC[C@@H](CCCCCC[C@@H]4CCCN5CC[C@@H](CC1)O[C@@H]45)O[C@@H]23 6.06 [at 11.2 µM]
CCCCC[C@@H](O)/C=C/[C@H]1[C@@H]2C/C(=C/CCCC(=O)O)C[C@@H]2C[C@@H]1O 4.8
CCCCC[C@@H](O)/C=C/[C@H]1[C@@H](C/C=C\CCCC(=O)O)[C@H](O)C[C@@H]1O 4.83
CCCCC[C@H](O)c1cccc(OCc2ccc3ccccc3n2)c1 5.53
O=C(NC[C@H]1CCCCN1)c1cc(OCC(F)(F)F)ccc1OCC(F)(F)F 6.98 [at 120.7 µM]
COC(=O)C1=C(C)NC(C)=C(C(=O)OCCN(C)Cc2ccccc2)[C@H]1c1cccc([N+](=O)[O-])c1 4.49 [at 104.3 µM]
CCCCC(C)(C)[C@@H](O)/C=C/[C@H]1[C@H](C/C=C\CCCC(=O)O)C(=O)C[C@@H]1O 4.79
C=C1O[C@](CO)(n2cnc3c(N)ncnc32)[C@@H](O)[C@H]1O 10.1 [at 179 µM]
N#Cc1cc2c(OC[C@@H](O)CN3CCN(C(c4ccccc4)c4ccccc4)CC3)cccc2[nH]1 3.58 [at 107.2 µM]
